Data reported in PMC6212833.
Over roughly 2,000 compounds, “B-score” has its median near -0.0024; the highest 2% begin near 4. The full list was thinned out, with the highest values kept by preference.

tested on: Balamuthia mandrillaris (ATCC PRA-291) trophozoites, axenic culture; experiment: primary screen, b score; conditions: 20 µM
Outline: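 Trophozoites (3,000/well) in axenic medium exposed to library drugs at 20 µM in 0.2% DMSO for 72 h; viability by CellTiter Glo luminescence at 2, 4 and 8 h. Controls: vehicle and freeze-thaw amoeba lysate; B-score corrects row, column and edge effects.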

Structure (SMILES)	B-score
Cc1nc(Nc2ncc(C(=O)Nc3c(C)cccc3Cl)s2)cc(N2CCN(CCO)CC2)n1 [756746-L2]	1.19
Cc1nc(Nc2ncc(C(=O)Nc3c(C)cccc3Cl)s2)cc(N2CCN(CCO)CC2)n1 [756746-L1]	8.3
C[C@H]1O[C@@H](O[C@H]2[C@@H](O)C[C@H](O[C@H]3[C@@H](O)C[C@H](O[C@H]4CC[C@@]5(C)[C@H](CC[C@@H]6[C@@H]5CC[C@]5(C)[C@@H](C7=CC(=O)OC7)CC[C@]65O)C4)O[C@@H]3C)O[C@@H]2C)C[C@H](O)[C@@H]1O	-0.38
CC(=O)Oc1ccccc1C(=O)Nc1ncc([N+](=O)[O-])s1	-0.287
C=C1CC2C(CC[C@]3(C)C(=O)CCC23)[C@@]2(C)C=CC(=O)C=C12 (stereo partly shown)	-0.0158
C=C1C[C@@H]2[C@H](CC[C@]3(C)C(=O)CC[C@@H]23)[C@@]2(C)C=CC(=O)C=C12	7.82
C[C@]12CC[C@H](O)CC1=CCC1C2CC[C@]2(C)C(=O)CC[C@@H]12 (stereo partly shown)	0.449
CCN1CCN(c2cc3c(cc2F)c(=O)c(C(=O)O)cn3C2CC2)CC1	-2.37
CO/N=C(\C(=O)N[C@@H]1C(=O)N2C(C(=O)O)=C(COC(C)=O)CS[C@H]12)c1csc(N)n1	2.94
N[C@@H](Cc1ccccc1)C(=O)O	-1.27
C#CC1(O)CCC2C3CCC4=C/C(=N/O)CCC4C3CCC21CC (stereo not shown)	-0.44
CC(C)(O)c1ccccc1CC[C@@H](SCC1(CC(=O)O)CC1)c1cccc(/C=C/c2ccc3ccc(Cl)cc3n2)c1	-1.02
Oc1c(Cl)cc(Cl)cc1Sc1cc(Cl)cc(Cl)c1O	-2.1
CC(=O)OCC1=C(C(=O)O)N2C(=O)[C@@H](NC(=O)CSc3ccncc3)[C@H]2SC1	-1.22
CC(=O)OCC1=C(C(=O)O)N2C(=O)[C@@H](NC(=O)CC#N)[C@H]2SC1	-1.27
CC(=O)OCC1=C(C(=O)O)N2C(=O)[C@@H](NC(=O)Cc3cccs3)[C@H]2SC1	4.7

Structure (SMILES)	B-score
Cc1cn([C@H]2C[C@H](N=[N+]=[N-])[C@@H](CO)O2)c(=O)[nH]c1=O [735592-L3]	-1.48
CC(C)(C)NC(=O)[C@H]1C[C@@H]2CCCC[C@@H]2CN1C[C@@H](O)[C@H](Cc1ccccc1)NC(=O)[C@@H](CC(N)=O)NC(=O)c1ccc2ccccc2n1	-1.24
NC[C@@H]1O[C@H](O[C@@H]2[C@@H](CO)OC(O[C@@H]3[C@@H](O)[C@H](N)C[C@H](N)[C@H]3OC3O[C@H](CN)[C@@H](O)[C@H](O)[C@H]3N)[C@@H]2O)[C@H](N)[C@@H](O)[C@@H]1O (stereo partly shown)	0.82
CC[C@H]1OC(=O)[C@H](C)[C@@H](O[C@H]2C[C@@](C)(OC)[C@@H](O)[C@H](C)O2)[C@H](C)[C@@H](O[C@@H]2O[C@H](C)C[C@H](N(C)C)[C@H]2O)[C@](C)(O)C[C@@H](C)/C(=N\OCOCCOC)[C@H](C)[C@@H](O)[C@]1(C)O	0.27
CCC1=C(C)CN(C(=O)NCCc2ccc(S(=O)(=O)NC(=O)N[C@H]3CC[C@H](C)CC3)cc2)C1=O	1.92
O=C(O)C[C@H](O)C[C@H](O)/C=C/c1c(C2CC2)nc2ccccc2c1-c1ccc(F)cc1	-0.609
CC(C)c1nc(N(C)S(C)(=O)=O)nc(-c2ccc(F)cc2)c1/C=C/[C@@H](O)C[C@@H](O)CC(=O)O	3.13
COCc1c(C(C)C)nc(C(C)C)c(/C=C/[C@@H](O)C[C@@H](O)CC(=O)O)c1-c1ccc(F)cc1	13.3
CC[N+](CC)(CC)CCOc1cccc(OCC[N+](CC)(CC)CC)c1OCC[N+](CC)(CC)CC	5.36
CC(C)NCC(O)COc1cccc2ccccc12 (stereo not shown)	0.797
CC(C)NC[C@H](O)COc1cccc2ccccc12	-4.66
CC(Cc1ccccc1)(NC(=O)CN)c1ccccc1 (stereo not shown)	1.27
CC[C@H]1CN2CCC1C[C@@H]2[C@@H](O)c1ccnc2ccc(OC)cc12 (stereo partly shown)	0.0568
CCCCC1(COC(=O)CCC(=O)O)C(=O)N(c2ccccc2)N(c2ccccc2)C1=O	-1.04
O=C1CC[C@@H](N2C(=O)c3ccccc3C2=O)C(=O)N1	-1.22
